Experimental data published in ChEMBL document CHEMBL3988442, “University of Dundee, Small-Polar-MMV Screening Library” (2021).

Tests used:
[1] = molecular target: T1, Aspartate--tRNA(Asp/Asn) ligase (Mycobacterium tuberculosis (strain ATCC 25618 / H37Rv)) (UniProt P9WFW3); experiment: Assay for Asp RNA synthetase-1 from Mycobacterium tuberculosis; format: functional; set-up: scale not given: direction of the effect not stated beside the values; conditions: 30 µM; further: in the data most compounds retested in dose-response had high values
T1 sequence (whole entry): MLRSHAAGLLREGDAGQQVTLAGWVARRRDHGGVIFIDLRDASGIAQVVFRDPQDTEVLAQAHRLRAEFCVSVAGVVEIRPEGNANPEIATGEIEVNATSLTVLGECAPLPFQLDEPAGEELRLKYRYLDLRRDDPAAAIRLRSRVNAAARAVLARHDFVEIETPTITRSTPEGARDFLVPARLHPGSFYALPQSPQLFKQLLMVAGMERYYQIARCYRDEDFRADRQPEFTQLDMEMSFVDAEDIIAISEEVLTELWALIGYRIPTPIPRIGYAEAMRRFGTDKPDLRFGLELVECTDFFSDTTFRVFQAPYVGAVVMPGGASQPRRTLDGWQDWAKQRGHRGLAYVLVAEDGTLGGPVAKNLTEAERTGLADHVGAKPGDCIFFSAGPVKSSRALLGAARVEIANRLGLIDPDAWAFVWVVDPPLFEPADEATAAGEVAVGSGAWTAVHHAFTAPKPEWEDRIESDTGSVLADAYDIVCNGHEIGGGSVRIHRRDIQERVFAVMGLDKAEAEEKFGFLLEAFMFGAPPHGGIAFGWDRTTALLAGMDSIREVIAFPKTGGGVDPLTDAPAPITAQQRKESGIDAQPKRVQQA

[2] = molecular target: Shiga toxin 2 (Escherichia coli O157:H7) (UniProt P09385+P09386); experiment: E. coli 0.157:H7 Shiga Toxin SOP - stx2 screening assay; format: functional; set-up: scale not given: direction of the effect not stated beside the values; conditions: 30 µM

SMILES | Percent Effect [1] [%] | Percent Effect [2] [%]
O=C(c1cnccn1)N1CCCC2(COCCN(CC3CC3)C2)C1 (stereo not drawn) | 3.16 | 9.41
O=C(c1cscn1)N1CC[C@]2(C[C@@H](OCCN3CCCC3)CO2)C1 | -3.81 | -17.4
Cc1nn(C)c(N(C)C)c1CNCc1cccnc1-n1cncn1 | -4.35 | -5.81
CC(C(=O)N1CCCC1)N1CCC(c2nccn2CC2CCC2)CC1 (stereo not drawn) | -1.49 | -1.48
Cc1cc(C(=O)N2CCCC(n3cncn3)C2)c(C)n1C1CC1 (stereo not drawn) | -2.4 | 9.3
Cc1nc(N2CCN(C(=O)C3CC3)CC2)c2c(n1)c(C)nn2C | -2.18 | -35.4
c1cnnc(N2CCCC(NCc3ccc(-n4ccnc4)cc3)C2)c1 (stereo not drawn) | -2.02 | 10.2
COc1cccc(-n2c(C)cc(C(=O)O)c2C)c1 | -3.77 | 5.95
Cc1cncc(C2CCCN(C(=O)c3ccc(C)[nH]c3=O)C2)n1 (stereo not drawn) | 0.25 | -13
O=C(NCc1cc[nH]n1)NCC(O)COc1cccc(F)c1 (stereo not drawn) | 1.72 | -40
O=C(NC[C@]1(O)CN(Cc2ccccc2F)C[C@H]1O)c1ccccn1 | 7.9 | 19.5
Cc1occc1C(=O)N1CCC2(CCN(Cc3nccs3)C2)CC1 | 0.208 | -15.8
O=C(NCCN1CCOCC1)c1cc(-c2ccc3c(c2)CCO3)n[nH]1 | 2.35 | -67.8
CCCN1CCC(NC(=O)c2ccc(F)cc2I)CC1 | -6.77 | 2.29
CC(=O)NC(C)CC(=O)NCc1cccnc1Oc1ccccc1C (stereo not drawn) | -4.43 | 2.41
Cc1nn(C)c2c(NCc3cccnc3)nc(C3CC3)nc12 | 8.74 | -7.86
O=C(NCCNc1ccc(C(F)(F)F)cn1)c1cncc(Br)c1 | 3.26 | 28.2
CS(=O)(=O)N1CCC(C(=O)NCCNc2ncccn2)CC1 | -0.962 | -1.12
CCN(C)Cc1cnc(S(=O)(=O)CC)n1CCOC | -5.11 | -0.758
